High-throughput results: PubChem BioAssay, University of Kansas High Throughput Screening Laboratory
Pf apPOL block = Pf-apPOL DNA polymerase inhibition | Recombinant Pf-apPOL, molecular beacon fluorescence, 1.5 h | inhibition, % at 10 µM | actives 0.25% (n = 210,000) | AID 1794808
mHTT-CaM PPI inh = mHTT-calmodulin interaction abrogation. P42858. AlphaScreen His-mHTT/GST-CaM binding, luminescence. inhibition, % at 15 µM. actives 3.6% (n = 190,000). AID 1671202;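 further: 0% = both proteins with DMSO and 100% = one protein alone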
* hit, by the source's call; . = no result shown. Only some compounds are listed: those with a hit (about 3.6% of all), similar ones and a draw of the others. No stated cut-off is given here; in the data, active means inhibition above about 50%; inactive means the rest.

SMILES	Pf apPOL block	mHTT-CaM PPI inh
O=c1nc(/C=C/c2ccc(-c3ccc(Br)cc3)o2)cc(C(F)(F)F)[nH]1	-4	99*
CC1CCC2(CC1)C(C#N)C(=O)NC(=O)C2C#N (stereo not given)	-1	-3
CCOc1ccccc1C(=O)N1CCc2c(c(C(=O)NCc3ccc(F)cc3)nn2C)C1	-7	73*
COc1ccc(OC)c(CN2CCc3nc(N4CCN(c5ccccn5)CC4)ncc3C2)c1	-2	50*
Cn1nc(-c2ccccc2)cc1C(=O)NCCn1nc(-c2ccc(Cl)cc2)ccc1=O	-8	-6
Cc1ccc(-n2[nH]c(=O)c(C=c3c(C)c(C#N)c4nc5ccccc5n4c3=O)c2O)cc1Cl	3	51*
CC(=O)Nc1cccc(N=Cc2cc(Cc3ccccc3)cc([N+](=O)[O-])c2O)c1	-7	51*
Cc1ccc(CNC(=O)c2cc3n(n2)CCCN(Cc2ccccc2)C3=O)o1	2	0
CC1CC(=O)NN=C1c1ccc(Cl)cc1 (stereo not given)	-13	-10
COc1ccc2c(c1)c(=O)c1ccccc1n2CC(=O)Nc1ccc(C(F)(F)F)cc1	0	17
O=C1C(Nc2ccccc2)=C(N2CCCCC2)C(=O)c2ccccc21	8	24
N#CC1=C(N)C(C#N)(C#N)C(c2cccc(Oc3ccccc3)c2)C2CCCC=C12 (stereo not given)	4	50*
CCc1nnc(SCC(=O)Nc2cccc(C(F)(F)F)c2)nc1CC	-1	-5
COCC(C)NC(=O)c1ccc([N+](=O)[O-])cc1Cl (stereo not given)	109*	1
Cc1nc(C(=O)NCCCN2CCCc3ccccc32)c(C)n1C1CCN(C)CC1	-2	97*
Cc1ccc(CN2CCc3nc(N4CCC(C)CC4)ncc3C2)cc1C	2	72*
CCN1C(N)=C(C#N)C2(CCNCC2)c2nc(C)oc21	.	1
COc1ccccc1NC(=O)c1c(N)sc2c1CCCC2	-4	31
COc1ccc(C)cc1NC(=O)c1cc(S(=O)(=O)N2CCCc3ccccc32)ccc1F	30	-4
O=C(NCCCn1ccnc1)c1cn(Cc2ccccc2)nc1OCc1ccccc1	-43	24
O=C(NCC1CCCO1)c1sc2cc(F)ccc2c1Cl (stereo not given)	-1	-7
CCC(=O)NCc1csc(C2CCCN(S(=O)(=O)c3ccc(F)cc3)C2)n1 (stereo not given)	-2	2
Cc1ccc(C(=O)NC(C)(C)C)c(Cl)c1	0	-1
Cc1nc2ccccn2c1-c1csc(NCc2ccccc2)n1	-3	36
CCOc1ccc(N2C(=O)Nc3ccc(Br)cc3C2(O)C(=O)NC(C)C)cc1 (stereo not given)	-7	7
SMILES	Pf apPOL block	mHTT-CaM PPI inh
COc1cccc(C(=O)N2CCc3c(c(C(=O)NCc4ccc5c(c4)OCO5)nn3C)C2)c1	-2	51*
Cc1cc(C)cc(NCc2cc3c(cc2[N+](=O)[O-])OCO3)c1	-6	68*
Cc1ccc(N2CC(C(=O)Nc3ccc(I)cc3)CC2=O)cc1 (stereo not given)	0	6
Cc1ccnc(NC(=O)c2ccc(-c3nc(-c4ccccc4)no3)cc2)c1	-3	-5
O=C1c2ccccc2C(=O)N1CNc1ccc(Br)cc1	-1	1
N#CC1=C(N)C(C#N)(C#N)C(c2ccc(Cl)c(Cl)c2)C2CCCC=C12 (stereo not given)	6	100*
NC(=S)N1N=C(c2ccccc2)CC1c1ccccc1 (stereo not given)	.	7
Cc1ccccc1N1CCN(CCOc2cccc(Cl)c2)CC1	-5	93*
CCN(CC)C(=NS(=O)(=O)c1cc(C)ccc1C)c1ccccc1	3	6
O=[N+]([O-])c1ccc(Cc2ccncc2)cc1	-6	-1
Cc1ccc(-c2ccc(N)cc2)o1	-1	55*
N#CC(=C(O)CCCN1C(=O)c2ccccc2C1=O)c1nc2ccccc2[nH]1	-15	-1
CN(C)c1ccc2c(c1)OC(N)=C(C#N)C2c1ccc(F)c(Br)c1 (stereo not given)	-4	83*
Cc1nc(OCC(=O)Nc2ccc(Cl)c(C(F)(F)F)c2)c2ccccc2n1	0	22
CCOc1ccccc1C(=O)N1CCc2c(c(C(=O)NCc3cccc(C)c3)nn2C)C1	-11	42
N=C1S/C(=C\c2ccc(-c3cccc(C(F)(F)F)c3)o2)C(=O)N1c1nonc1N	-3	56*
Cc1cc(C)c(C)c(S(=O)(=O)N2CCN(C)CC2)c1C	-3	-4
OCc1nc2ccccc2n1Cc1ccc(Cl)c(Cl)c1	1	73*
O=C(Nc1nc(-c2ccccn2)cs1)c1ccc(N2C(=O)CCC2=O)cc1	-6	100*
COc1ccc(C(=O)Nc2nnc(C3CC(=O)N(c4ccccc4)C3)o2)cc1 (stereo not given)	-3	7
CCn1cc(S(=O)(=O)NCc2cccc(C)c2)c2cccnc21	3	5
Cc1cccc(CNC(=O)c2nn(C)c3c2CN(C(=O)C2CCCCC2)CC3)c1	-4	36
